Laboratory results from PubChem BioAssay (Tox21).
Inconclusive results are not listed. Active and inactive are the calls of the source. The call rests on the fitted dose curve; in most records, active means well fitted cell-killing curve with a large enough effect in the repeat runs; inconclusive means weak or mixed curves, or effect the other way; inactive means flat fitted curve, though single readings scatter.

experiment: qHTS assay to identify small molecule antagonists of the androgen receptor (AR) signaling pathway using the MDA cell line in the presence of 0.5 nM R1881 - cell viability counter screen (AID 1259242); details: MDA-kb2 viability, CellTiter-Fluor protease fluorescence, 16 h; series mostly up to 92.4 µM; further: nearly all actives have a fitted effect of over 45% in size
Source text: U.S. Tox21 Program National Center for Advancing Translational Sciences [NCATS] NIH Chemical Genomics Center [NCGC] U.S. Environmental Protection Agency [EPA] National Institutes of Environmental Health Sciences [NIEHS] National Toxicology Program [NTP] U.S. Food and Drug Administration [FDA] Tox21 Assay Overview: Androgen receptor (AR) is an important member of the nuclear receptor family. Its signaling plays a critical role in AR-dependent prostate cancer and other androgen related diseases. Considerable attention has been given in the past decades to develop methods to study and screen for the environmental chemicals that have the potential to interfere with metabolic homeostasis, reproduction, developmental and behavioral functions. Therefore AR binding assay for screening androgen antagonists can be used to identify potential endocrine disruptors. MDA-kb2 cells (from ATCC, deposited by Wilson et al.) were used to screen for AR inhibitors against Tox21 compound libraries. These cells are human breast carcinoma cells that were stably transfected with a luciferase reporter gene under control of the MMTV promoter that contains response elements for both androgen receptor (AR) and glucocorticoid receptor (GR). The current screening for identification of AR inhibitors against Tox21 libraries used lower concentration of (0.5 nM) R1881 as a stimulator. The cytotoxicity of the Tox21 compound libraries against MDA-kb2 cell line was tested by measuring live-cell protease activity using CellTiter-Fluor assay in the same wells.
Tox21 Assay Protocol Summary: MDA-kb2 cells (cells cultured without CO2) were dispensed at 3,000 cells/well in 4 uL of culture medium into white wall/solid-bottom 1536-well plates (Corning Life Sciences, Corning, NY) using a Multidrop Combi (ThermoFisher Scientific, Waltham, MA) dispenser. After the assay plates were incubated at a 37C and 0% CO2 for 5 hr, 23 nL of compounds dissolved in DMSO, positive controls or DMSO only was transferred to the assay plate by a Pintool station (Kalypsys, San Diego, CA). The transfer of compounds was followed by the addition of 1 uL of 0.5 nM (final concentration) agonist (R1881)/culture medium using a Flying Reagent Dispenser (FRD, Aurora Discovery, San Diego, CA). The plates were incubated at 37C and 0% CO2 for 16 hr. For cytotoxicity assay, 1 uL of CellTiter-Fluor reagent (Promega Corporation, Madison, WI) was added to each well using the FRD and after 30 min incubation at 37C and 0% CO2, The fluorescence intensity was measured using ViewLux plate reader (PerkinElmer, Shelton, CT).
On the % scale 0 is the no-effect control and ±100 the full control effect.

Question: For `CC(=O)N[C@@H](CCC(=O)O)C(=O)O`, which outcome is on record?
Answer: The outcome was “inactive”.

Question: With `O=S(=O)(O)c1ccc2cc(O)c(S(=O)(=O)O)cc2c1` as the molecule, how does the outcome read?
Answer: Its outcome is “inactive”.

Question: With `COc1ccc2c(c1OC)C(=O)O[C@@H]2[C@H]1c2c(cc3c(c2OC)OCO3)CCN1C` as the molecule, how does the outcome read?
Answer: The outcome was “inactive”.

Question: With `O=C(CCN1CCN(CCO)CC1)N1c2ccccc2Sc2ccc(C(F)(F)F)cc21` as the molecule, how does the outcome read?
Answer: The outcome was “inactive”.

Question: Which outcome does the source give for `NS(=O)(=O)c1ccc(NC(=O)CCC(=O)O)cc1` here?
Answer: The outcome was “inactive”.

Question: Which outcome does the source give for `C[C@H](CCC(=O)O)[C@H]1CC[C@H]2[C@@H]3C(=O)C[C@@H]4CC(=O)CC[C@]4(C)[C@H]3CC(=O)[C@]12C` here?
Answer: Its outcome is “inactive”.

Question: With `COC(=O)[C@@H]1[C@H]2C[C@H]3c4[nH]c5ccccc5c4CCN3C[C@@H]2CC[C@@H]1O` as the molecule, how does the outcome read?
Answer: Its outcome is “inactive”.

Question: For `CC(C)(C)NC(N)=O`, which outcome is on record?
Answer: The outcome was “inactive”.

Question: For `OCCCCC(O)CO` (stereo not given), which outcome is on record?
Answer: The outcome was “inactive”.

Question: With `O=C1c2cccc3c2[C@H](CCC3)CN1[C@@H]1CN2CCC1CC2` as the molecule, how does the outcome read?
Answer: The outcome was “inactive”.

Question: With `CCCCNc1ccc(C(=O)OCCN(C)C)cc1` as the molecule, how does the outcome read?
Answer: Its outcome is “inactive”.

Question: Which outcome does the source give for `CC(C)CCCCOC(=O)c1ccccc1C(=O)OCCCCC(C)C` here?
Answer: Its outcome is “inactive”.

Question: For `C[C@H](N)[C@H](O)c1cccc(O)c1`, which outcome is on record?
Answer: The outcome was “inactive”.

Question: For `CN1C(C)(C)CCCC1(C)C`, which outcome is on record?
Answer: The outcome was “inactive”.

Question: For `Cc1[nH]cnc1-c1ccc(Cl)cc1`, which outcome is on record?
Answer: Its outcome is “inactive”.

Question: Which outcome does the source give for `COc1ccc(Br)c(C)c1` here?
Answer: Its outcome is “inactive”.

Question: Which outcome does the source give for `CCOCCOC(=O)/C=C/c1ccc(OC)cc1` here?
Answer: The outcome was “inactive”.

Question: Which outcome does the source give for `C=C(C)C1CCC(C)(O)CC1` (stereo not given) here?
Answer: Its outcome is “inactive”.

Question: Which outcome does the source give for `On1nnc2ccccc21` here?
Answer: The outcome was “inactive”.

Question: For `C[Si](C)(C)C`, which outcome is on record?
Answer: Its outcome is “inactive”.

Question: Which outcome does the source give for `CC1(C)S[C@@H]2[C@H](N=CN3CCCCCC3)C(=O)N2[C@H]1C(=O)O` here?
Answer: Its outcome is “inactive”.

Question: With `C=C(C)C(=O)OCCN(CC)CC` as the molecule, how does the outcome read?
Answer: The outcome was “inactive”.

Question: With `O=C(OCc1ccccc1)C(=O)OCc1ccccc1` as the molecule, how does the outcome read?
Answer: Its outcome is “inactive”.

Question: With `O=C(CCNNC(=O)c1ccncc1)NCc1ccccc1` as the molecule, how does the outcome read?
Answer: Its outcome is “inactive”.

Question: For `Cc1ccsc1/C=C/C1=NCCCN1C`, which outcome is on record?
Answer: The outcome was “inactive”.

Question: For `C=CC(OCC)OCC`, which outcome is on record?
Answer: The outcome was “inactive”.

Question: Which outcome does the source give for `CCOCCOCCOCC` here?
Answer: The outcome was “inactive”.

Question: For `COC(=O)C1CC(=O)C(C(=O)OC)CC1=O` (stereo not given), which viability change, negative = cytotoxic is on record?
Answer: Its viability change, negative = cytotoxic is 1.05% [at 8.39 µM] (inactive).

Question: For `CC(C)(C)c1cc(CCC(=O)NN)cc(C(C)(C)C)c1O`, which outcome is on record?
Answer: Its outcome is “inactive”.

Question: Which outcome does the source give for `CC(C)CC(C)CC(C)CC(C)COC(=O)c1ccccc1C(=O)OCC(C)CC(C)CC(C)CC(C)C` (stereo not given) here?
Answer: Its outcome is “inactive”.

Question: With `Cc1cc(Cl)c(C)cc1Cl` as the molecule, how does the outcome read?
Answer: The outcome was “inactive”.

Question: With `CCO[Si](CCCS)(OCC)OCC` as the molecule, how does the outcome read?
Answer: Its outcome is “inactive”.

Question: For `Cc1cccc(OCC(O)CNC(C)(C)C)c1C` (stereo not given), which outcome is on record?
Answer: Its outcome is “inactive”.

Question: With `COc1cc2c(cc1OC)[C@@H]1CC(=O)[C@@H](CC(C)C)CN1CC2` as the molecule, how does the outcome read?
Answer: Its outcome is “inactive”.

Question: For `Cc1ccccc1N=O`, which outcome is on record?
Answer: Its outcome is “inactive”.

Question: With `CCCCCCOC(=O)CC` as the molecule, how does the outcome read?
Answer: Its outcome is “inactive”.

Question: With `CC1=C(C(=O)O)N2C(=O)[C@@H](NC(=O)[C@H](N)c3ccc(O)cc3)[C@H]2SC1` as the molecule, how does the outcome read?
Answer: The outcome was “inactive”.

Question: Which outcome does the source give for `CCn1ccc(NS(=O)(=O)c2ccc(N)cc2)nc1=O` here?
Answer: Its outcome is “inactive”.

Question: For `CC(=C(CCOC(=O)C(C)C)SSC(CCOC(=O)C(C)C)=C(C)N(C=O)Cc1cnc(C)nc1N)N(C=O)Cc1cnc(C)nc1N`, which outcome is on record?
Answer: Its outcome is “inactive”.

Question: Which outcome does the source give for `CCCCCCCCC(=O)Cl` here?
Answer: Its outcome is “inactive”.
